Experimental data from PubChem BioAssay (EPA / NIEHS).
Results filed as inconclusive are left out. Active and inactive are the calls of the source. Rule for the calls, unless noted: active = hit-call score of the fitted dose curve at least 0.9, where 1 is the maximum; inactive = score below 0.9.

Experiments:
[1] = ATG_PXRE_CIS: Attagene CIS-FACTORIAL HepG2 Assay for human Pregnane X Receptor Element (PXRE) (AID 2282957); details: HepG2 Attagene CIS-FACTORIAL PXRE reporter, mRNA; actives raise or lower the signal
Method in brief: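 HepG2 cells transiently transfected with cis-element-driven multiplexed reporter units; after 24 h chemical exposure, reporter mRNA measured by RT-PCR, 6-FAM labelling, HpaI digestion and capillary electrophoresis. Bidirectional fitting relative to DMSO.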

[2] = ATG_PPRE_CIS: Attagene CIS-FACTORIAL HepG2 Assay for human Peroxisome Proliferator-activated Response Element (PPRE) (AID 2282958); details: HepG2 PPRE cis-element reporter, Attagene transcription factor profiling; actives raise or lower the signal
Method in brief: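 PPRE activity in HepG2: transient cis-reporter transfection, 24 h compound incubation, reporter mRNA by RT-PCR and CE fluorescence; gain/loss fitted against DMSO.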

[3] = ATG_Sox_CIS: Attagene CIS-FACTORIAL HepG2 Assay for human SRY-box transcription factor (SOX) (AID 2282960); details: HepG2 Attagene cis-factorial SOX reporter, mRNA; actives raise or lower the signal
Method in brief: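 HepG2, cis reporter units, 24 h exposure. Reporter mRNA: RT-PCR → FAM labelling → HpaI → CE fluorescence. Bidirectional fit vs DMSO.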

[4] = biological target: Transcription factor Sp1 (Homo sapiens) (UniProt P08047); test: ATG_Sp1_CIS: Attagene CIS-FACTORIAL HepG2 Assay for human Specificity Protein 1 (Sp1) (AID 2282961); details: HepG2 Sp1 cis-reporter transcription, actives raise or lower the signal
Chain of Transcription factor Sp1 (Homo sapiens) (P08047 whole entry, looked up, the tested form may be a part): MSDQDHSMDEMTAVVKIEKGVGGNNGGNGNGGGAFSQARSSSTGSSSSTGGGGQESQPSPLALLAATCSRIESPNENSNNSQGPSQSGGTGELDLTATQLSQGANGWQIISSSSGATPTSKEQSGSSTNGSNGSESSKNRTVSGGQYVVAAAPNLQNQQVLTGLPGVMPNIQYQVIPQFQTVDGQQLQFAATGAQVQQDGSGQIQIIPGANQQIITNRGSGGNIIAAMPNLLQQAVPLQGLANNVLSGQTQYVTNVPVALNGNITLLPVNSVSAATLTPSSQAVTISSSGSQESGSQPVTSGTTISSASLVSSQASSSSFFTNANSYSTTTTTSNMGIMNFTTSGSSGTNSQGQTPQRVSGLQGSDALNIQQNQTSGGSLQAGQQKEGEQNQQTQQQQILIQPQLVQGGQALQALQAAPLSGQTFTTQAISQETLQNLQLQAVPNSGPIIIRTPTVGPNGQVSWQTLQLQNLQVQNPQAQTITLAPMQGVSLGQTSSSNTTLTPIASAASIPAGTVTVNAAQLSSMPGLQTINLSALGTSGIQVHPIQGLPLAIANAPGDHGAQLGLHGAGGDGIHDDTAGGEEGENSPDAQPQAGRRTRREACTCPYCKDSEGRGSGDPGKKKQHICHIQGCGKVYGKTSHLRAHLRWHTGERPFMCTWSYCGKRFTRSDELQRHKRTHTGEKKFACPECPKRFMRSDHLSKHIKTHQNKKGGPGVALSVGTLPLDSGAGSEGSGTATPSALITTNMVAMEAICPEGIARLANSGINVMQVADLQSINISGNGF
Method in brief: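 Liver-derived HepG2 cells, cis-element reporter library, 24 h treatment; RNA isolated, cDNA amplified with reporter-specific primers, FAM-labeled fragments sized on capillary analyzer. DMSO baseline, bidirectional curve fit.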

[5] = ATG_SREBP_CIS: Attagene CIS-FACTORIAL HepG2 Assay for human Sterol Regulatory Element Binding (SREBP) (AID 2282962); details: HepG2 Attagene cis-factorial SREBP reporter, mRNA; actives raise or lower the signal
Method in brief: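 mRNA induction of transfected cis-promoter reporters in HepG2 cells, 24 h post-dose. Detection: RT-PCR with 6-FAM-labelled products, HpaI digest, capillary electrophoresis. DMSO served as negative control and baseline.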

[6] = biological target: Signal transducer and activator of transcription 3 (Homo sapiens) (UniProt P40763); test: ATG_STAT3_CIS: Attagene CIS-FACTORIAL HepG2 Assay for human Signal Transducer and Activator of Transcription 3 (STAT3) (AID 2282963); details: HepG2, Attagene cis-factorial STAT3 reporter transcription; actives raise or lower the signal
Chain of Signal transducer and activator of transcription 3 (Homo sapiens) (P40763 whole entry, looked up): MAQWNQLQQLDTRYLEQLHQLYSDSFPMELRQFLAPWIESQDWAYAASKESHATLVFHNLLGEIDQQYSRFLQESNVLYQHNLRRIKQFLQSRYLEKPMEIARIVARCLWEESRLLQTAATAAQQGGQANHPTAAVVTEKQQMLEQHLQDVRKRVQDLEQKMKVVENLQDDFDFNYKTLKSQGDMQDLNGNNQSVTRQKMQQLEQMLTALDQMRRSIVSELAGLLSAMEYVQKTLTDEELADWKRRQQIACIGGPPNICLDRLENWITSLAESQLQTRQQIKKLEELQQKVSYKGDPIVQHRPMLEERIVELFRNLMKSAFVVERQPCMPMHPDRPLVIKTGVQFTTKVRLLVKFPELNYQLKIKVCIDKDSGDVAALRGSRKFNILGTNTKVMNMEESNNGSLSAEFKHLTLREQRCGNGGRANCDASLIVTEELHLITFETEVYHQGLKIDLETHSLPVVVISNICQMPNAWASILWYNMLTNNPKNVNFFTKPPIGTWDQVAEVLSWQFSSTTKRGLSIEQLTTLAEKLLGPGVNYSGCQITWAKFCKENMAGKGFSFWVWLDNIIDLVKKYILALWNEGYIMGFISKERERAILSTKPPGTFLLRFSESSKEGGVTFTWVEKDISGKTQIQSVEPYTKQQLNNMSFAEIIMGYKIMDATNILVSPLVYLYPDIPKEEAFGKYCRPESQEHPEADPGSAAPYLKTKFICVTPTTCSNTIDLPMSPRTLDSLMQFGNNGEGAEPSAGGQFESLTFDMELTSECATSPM
Method in brief: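 Values derive from bidirectional fits relative to DMSO of reporter mRNA levels, measured by RT-PCR with capillary electrophoresis, in HepG2 cells carrying transiently transfected cis-regulated reporter units and exposed 24 h.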

[7] = ATG_TA_CIS: Attagene CIS-FACTORIAL HepG2 Assay for human TA Basal Promoter (AID 2282964); details: HepG2 Attagene CIS-factorial TA basal promoter reporter; actives raise or lower the signal
Method in brief: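 HepG2 cells transiently transfected with multiple reporter units under cis promoter elements, reporting endogenous transcription factor activity; this endpoint tracks the TA basal promoter as background control. Reporter mRNA after 24 h dosing measured by RT-PCR/capillary electrophoresis; bidirectional fits versus DMSO.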

[8] = ATG_TCF_b_cat_CIS: Attagene CIS-FACTORIAL HepG2 Assay for human T-Cell-Factor with beta-catenin (TCF/b-cat) (AID 2282965); details: HepG2 TCF/beta-catenin cis-reporter transcription, actives raise or lower the signal
Method in brief: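 Cells of the HepG2 line carry transiently transfected reporter units whose promoters respond to endogenous factors. Twenty-four hours post-dosing, reporter mRNA induction is measured by fluorescent RT-PCR and capillary electrophoresis, with DMSO as baseline.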

[9] = ATG_TAL_CIS: Attagene CIS-FACTORIAL HepG2 Assay for human TAL Basal Promoter (AID 2282966); details: HepG2 Attagene cis-factorial TAL promoter reporter; actives raise or lower the signal;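 note: background control endpoint measuring basal TAL promoter reporter mRNA not a specific factor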
Method in brief: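 HepG2 cells transiently transfected with multiplexed cis-promoter reporter units, dosed 24 h. Reporter mRNA quantified by RT-PCR, 6-FAM labelling, HpaI digestion and capillary electrophoresis; TAL basal promoter serves as background control, fitted bidirectionally versus DMSO.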

[10] = ATG_TGFb_CIS: Attagene CIS-FACTORIAL HepG2 Assay for human Transforming Growth Factor (TGF) (AID 2282967); details: HepG2 Attagene CIS TGFb reporter, mRNA transcription; actives raise or lower the signal
Method in brief: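 HepG2 cells transiently transfected with cis-promoter-driven multiple reporter units measure endogenous TF activity; reporter mRNA quantified at 24 h by RT-PCR, FAM labeling, HpaI digestion and capillary electrophoresis. Bidirectional fit vs DMSO.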

[11] = ATG_VDRE_CIS: Attagene CIS-FACTORIAL HepG2 Assay for human Vitamin D Receptor Element (VDRE) (AID 2282968); details: HepG2 VDRE cis-reporter transcription, actives raise or lower the signal
Method in brief: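 Cell-based multiplexed reporter format in human liver HepG2 cells, 24 h post-dose. Fluorescence from capillary electrophoresis of reporter cDNA gives the signal, with DMSO as negative control and baseline.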

[12] = biological target: Nuclear receptor subfamily 1 group I member 3 (Homo sapiens) (UniProt Q14994); test: ATG_CAR_TRANS: Attagene TRANS-FACTORIAL HepG2 Assay for human Constitutive Androstane Receptor (CAR) (AID 2282969; active = hit-call score of the fitted dose curve at least 0.9, where 1 is the maximum;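 note: activators raise reporter mRNA above DMSO so AC50 marks induction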); details: HepG2 Attagene TRANS-FACTORIAL CAR reporter
Chain of Nuclear receptor subfamily 1 group I member 3 (Homo sapiens) (Q14994 whole entry, looked up, the tested form may be a part): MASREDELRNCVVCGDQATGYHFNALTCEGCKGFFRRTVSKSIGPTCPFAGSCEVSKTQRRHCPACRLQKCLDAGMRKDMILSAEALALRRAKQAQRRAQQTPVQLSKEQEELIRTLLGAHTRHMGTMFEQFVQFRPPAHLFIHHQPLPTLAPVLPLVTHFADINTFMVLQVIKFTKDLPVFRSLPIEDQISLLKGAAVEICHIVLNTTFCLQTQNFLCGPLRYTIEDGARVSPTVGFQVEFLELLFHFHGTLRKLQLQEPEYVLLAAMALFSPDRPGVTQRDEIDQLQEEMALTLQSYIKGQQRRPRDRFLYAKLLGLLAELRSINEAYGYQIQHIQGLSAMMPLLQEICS
Method in brief: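 HepG2 cells transiently transfected with GAL4-UAS reporter units; TRANS format reads activity of exogenous chimeric NR-Gal4 protein. After 24 h dosing, reporter mRNA quantified by RT-PCR, 6-FAM labelling and capillary electrophoresis; gain of signal fitted against DMSO.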

[13] = biological target: Estrogen receptor (Homo sapiens) (UniProt P03372); test: ATG_ERa_TRANS: Attagene TRANS-FACTORIAL HepG2 Assay for human Estrogen Receptor alpha (ERa) (AID 2282970; active = hit-call score of the fitted dose curve at least 0.9, where 1 is the maximum); details: HepG2 Attagene TRANS ERa GAL4 reporter, mRNA
Chain of Estrogen receptor (Homo sapiens) (P03372 whole entry, looked up, the tested form may be a part): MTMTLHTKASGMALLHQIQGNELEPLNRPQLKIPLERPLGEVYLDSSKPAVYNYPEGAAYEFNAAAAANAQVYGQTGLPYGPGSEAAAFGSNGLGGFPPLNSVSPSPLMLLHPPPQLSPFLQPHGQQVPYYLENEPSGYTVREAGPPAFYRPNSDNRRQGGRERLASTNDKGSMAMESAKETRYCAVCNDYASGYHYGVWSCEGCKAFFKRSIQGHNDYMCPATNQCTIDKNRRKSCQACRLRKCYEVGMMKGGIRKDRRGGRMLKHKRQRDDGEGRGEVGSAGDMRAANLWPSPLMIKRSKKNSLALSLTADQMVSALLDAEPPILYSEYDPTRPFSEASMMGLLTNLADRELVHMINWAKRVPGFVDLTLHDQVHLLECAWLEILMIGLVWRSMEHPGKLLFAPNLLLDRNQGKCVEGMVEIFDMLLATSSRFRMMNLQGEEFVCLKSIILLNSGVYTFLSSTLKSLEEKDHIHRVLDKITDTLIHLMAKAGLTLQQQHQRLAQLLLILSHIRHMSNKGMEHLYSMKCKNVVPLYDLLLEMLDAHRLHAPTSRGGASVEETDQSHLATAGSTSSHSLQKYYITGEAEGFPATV
Method in brief: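 HepG2 cells transiently transfected with multiplexed GAL4-UAS reporter units read out chimeric NR-Gal4 activity. After 24 h compound exposure, reporter mRNA was quantified by RT-PCR, 6-FAM labeling, HpaI digestion and capillary electrophoresis, relative to DMSO.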

[14] = biological target: X-box-binding protein 1 (Homo sapiens) (UniProt P17861); test: ATG_Xbp1_CIS: Attagene CIS-FACTORIAL HepG2 Assay for human X-box Binding Protein 1 (XBP1) (AID 2282972); details: HepG2 XBP1 cis-element reporter, Attagene multiplex; actives raise or lower the signal
Chain of X-box-binding protein 1 (Homo sapiens) (P17861 whole entry, looked up, the tested form may be a part): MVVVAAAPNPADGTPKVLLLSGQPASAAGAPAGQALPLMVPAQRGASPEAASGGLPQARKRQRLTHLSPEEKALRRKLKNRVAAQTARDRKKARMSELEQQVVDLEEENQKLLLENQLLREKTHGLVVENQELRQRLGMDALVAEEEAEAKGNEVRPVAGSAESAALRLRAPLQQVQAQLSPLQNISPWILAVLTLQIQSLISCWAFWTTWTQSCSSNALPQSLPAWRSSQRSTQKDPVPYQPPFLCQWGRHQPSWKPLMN
Method in brief: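 Fluorescence-labelled cDNA fragments from reporter transcripts, separated by capillary electrophoresis, give the signal. Source: HepG2 cells transfected with promoter-driven reporter units, harvested 24 h post-dose. DMSO served as reference for bidirectional curve fitting.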

[15] = ATG_M_19_TRANS: Attagene TRANS-FACTORIAL HepG2 Assay for M19 Transcription Factor (Internal Marker) (AID 2282974; active = hit-call score of the fitted dose curve at least 0.9, where 1 is the maximum); details: HepG2 Attagene TRANS-FACTORIAL M19 internal marker reporter
Method in brief: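 Transfected HepG2 (GAL4-UAS MRTUs), 24 h compound, TriZol RNA, DNase-treated RT, reporter PCR, FAM label, HpaI digest, CE fluorescence; gain vs DMSO.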

[16] = ATG_RORE_CIS: Attagene CIS-FACTORIAL HepG2 Assay for human RAR-related Orphan Receptor Element (RORE) (AID 2282959); details: HepG2 Attagene cis-factorial RORE reporter, mRNA; actives raise or lower the signal
Method in brief: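 A 24-hour exposure of transfected HepG2 hepatoma cells precedes RNA isolation and reporter RT-PCR. Labeled products are digested with HpaI and resolved by capillary electrophoresis, with gain or loss of signal scored relative to DMSO.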

[17] = ATG_GAL4_TRANS: Attagene TRANS-FACTORIAL HepG2 Assay for GAL4 (Internal Marker) (AID 2282976; active = hit-call score of the fitted dose curve at least 0.9, where 1 is the maximum); details: HepG2 Attagene TRANS GAL4 internal marker reporter
Method in brief: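 Background-control readout: GAL4-UAS reporter transcript in transiently transfected HepG2 cells after 24 h compound exposure. Measured by RT-PCR, 6-FAM primer extension, HpaI digest and capillary electrophoresis; gain-of-signal fit versus DMSO.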

Measured: AC50

Cc1ccc(S(=O)(=O)O)cc1C
not listed: [16] | [17]
inactive: all other assays above

O=c1n(CC2CO2)c(=O)n(CC2CO2)c(=O)n1CC1CO1 (configuration not stated)
active: [16] 65.3 µM | [3] 65.2 µM | [4] 17.1 µM | [11] 100 µM | [14] 74.9 µM
not listed: [1] | [15] | [17]
inactive: all other assays above

O=P(OC(CCl)CCl)(OC(CCl)CCl)OC(CCl)CCl
active: [1] 0.371 µM | [5] 24.4 µM | [6] 188 µM | [8] 100 µM | [11] 3.53 µM | [14] 100 µM
not listed: [12] | [15] | [16]
inactive: all other assays above

Nc1ccc(Nc2ccccc2)cc1
active: [13] 24.5 µM
not listed: [2] | [10] | [11] | [12] | [17]
inactive: all other assays above

CCCCCCCCO
active: [8] 20.5 µM
not listed: [1] | [12]
inactive: all other assays above

O=C1CCC(N2C(=O)c3ccccc3C2=O)C(=O)N1 (configuration not stated)
not listed: [11] | [12] | [13] | [15] | [16]
inactive: all other assays above

CCCCCCCCCCCCCCCO
not listed: [1] | [12] | [13] | [15] | [17]
inactive: all other assays above

C=CC(=C)CCC=C(C)C
not listed: [1] | [2] | [15] | [17]
inactive: all other assays above

COCCOc1cc2cc(C(=O)NC3CCN(C(C)C)CC3)n(CC(=O)Nc3ccc(Cl)cn3)c2cn1
inactive: [6] | [7] | [9] | [10]
active: [3] 135 µM | [4] 100 µM | [5] 26.5 µM | [8] 108 µM | [11] 124 µM | [14] 100 µM
